# Screening data (PubChem BioAssay)
# L3MBTL1 block = qHTS Assay for the Inhibitors of L3MBTL1; AlphaScreen L3MBTL1–H3K9me1 peptide binding; 230,000 tested, 0.66% active; Potency, µM (series often up to 57.1 µM), for the others: top-dose activity, negative = inhibition, actives largely listed as inhibitors; further: on the % scale 0 is the no-effect control and ±100 the full control effect; nearly all actives have a fitted effect of over 60% in size
#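 Read-out is AlphaScreen signal from streptavidin donor and nickel chelate acceptor beads (10 ug/mL final each) bridging L3MBTL1 (50 nM) and biotinylated K9-monomethylated H3(1-15) peptide (75 nM), after 30 min compound exposure at room temperature.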
# BAZ2B block = qHTS Assay for Inhibitors of BAZ2B | Bromodomain adjacent to zinc finger domain protein 2B (Homo sapiens), Q9UIF8 | AlphaScreen BAZ2B-H3K14Ac peptide displacement | Potency, µM (titrated, usually from 114 µM), for the others: at the highest dose activity change, negative = inhibition, actives largely listed as inhibitors | 360,000 tested, 4.4% active | AID 504333, 2011; further: on the % scale 0 is the no-effect control and ±100 the full control effect; nearly all actives have a fitted effect of over 60% in size
#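 In this displacement format the biotinylated H3(5-23) peptide acetylated at Lys14 serves as ligand at 50 nM, with BAZ2B at 50 nM in PBS pH 7.4 containing 0.01% Tween-20. Donor and acceptor beads are 10 ug/mL final.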
# Sfp PPTase inh = qHTS Assay for Inhibitors of Bacillus subtilis Sfp phosphopantetheinyl transferase (PPTase); 310,000 tested, 3.5% active; 4'-phosphopantetheinyl transferase ffp (Bacillus subtilis), Q9F4F7; Biochemical Sfp PPTase activity, qHTS; Potency, µM, for inactives: largest response in the series, negative = inhibition, usual class: inhibitors;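 further: the enzyme is Sfp with the accession as filed and its product quenches rhodamine fluorescence; 0% = enzyme reaction without inhibitor and -100% = no enzyme wells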
#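 Fluorescence-quenching assay with 15 nM Sfp, 5 uM rhodamine-CoA and 12.5 uM BHQ-2-labelled ybbR peptide in pH 7.6 Hepes/MgCl2 buffer. Enzyme was pre-incubated with compound for 15 min at room temperature. Rate was taken from the 30-min fluorescence change (525/598 nm).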
# JMJD2A Tudor = qHTS Assay for Inhibitors of JMJD2A-Tudor Domain | AlphaScreen JMJD2A-Tudor / H3K4me3 peptide binding | 390,000 tested, 4.4% active | Potency, µM (doses to about 114 µM), inactives show at the top dose activity change, negative = inhibition, actives largely listed as inhibitors | AID 504339, 2011; further: on the % scale 0 is the no-effect control and ±100 the full control effect; nearly all actives have a fitted effect of over 50% in size
# HP1b binding inh = HTS for Inhibitors of HP1-beta Chromodomain Interactions with Methylated Histone Tails; Chromobox protein homolog 1 (Homo sapiens), P83916; AlphaScreen HP1-beta / biotin-H3K9me3 peptide binding; Potency, µM (titrated, usually from 114 µM), for the others: at the top dose activity change, negative = inhibition, most hits filed as inhibitors; 390,000 tested, 0.56% active; further: nearly all actives have a fitted effect of over 70% in size
#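 Compound inhibition of the preformed complex between 50 nM HP1-beta and 50 nM biotinylated H3K9me3 peptide was read by AlphaScreen. Buffer was PBS pH 7.4 with 0.01% Tween-20. Incubations ran 30 min at room temperature, with 10 ug/mL donor/acceptor beads.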
# G9a block = qHTS Assay for Inhibitors of Histone Lysine Methyltransferase G9a; 350,000 tested, 8.8% active; Potency, µM (titrated, usually from 102 µM), for inactives: top-dose activity, negative = inhibition, most hits filed as inhibitors; Histone-lysine N-methyltransferase EHMT2 (Homo sapiens), Q96KQ7; G9a H3K9 monomethylation, AlphaScreen, 2 h; further: on the % scale 0 is the no-effect control and ±100 the full control effect; nearly all actives have a fitted effect of over 75% in size
#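 Signal arises when biotinylated H3K9 peptide, once monomethylated, bridges streptavidin donor and antibody-captured acceptor beads. Enzyme at 20 nM was preincubated 15 min with test compounds; peptide 500 nM and SAM 20 uM then reacted for 2 h.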
# * = called active by the depositor; ? = inconclusive; . = not tested or not shown; ! = not active in a repeat; [ ] = remark or other dose. Most compounds without a hit are left out; they make up all but 12% or so of the library. The call rests on the fitted dose curve; in most records, active means well fitted curve in the direction sought with a large enough effect; inconclusive means small, poorly fitted or top-dose-only effect, or another doubt; inactive means no such curve, though single readings can be large; an effect the other way counts as inactive or inconclusive. Potency means the concentration at half of the fitted maximal effect.
SMILES,L3MBTL1 block,BAZ2B block,Sfp PPTase inh,JMJD2A Tudor,HP1b binding inh,G9a block
COc1ccc(S(=O)(=O)Nc2ccc3c(c2)CC(=O)N([C@@H](C)CO)C[C@H](C)[C@@H](CN(C)S(=O)(=O)c2ccc(F)cc2)O3)cc1,-5.8%,.,.,-24.1%,28.1%,.
COc1ccc(NC(=O)CNC(=O)Cn2ccc3ccccc3c2=O)cc1OC,.,6.0%,.,4.4%,41.7%,1.1%[59 µM]
CCC1=C(OC(=O)N(CC)CC)N2C(=O)OC(=NCC3CC3)[C@]2(C)[C@H]2C1=CC[C@H]1C(=O)N(c3ccccc3)C(=O)[C@H]12,.,.,12.8%,.,.,.
O=C(O)c1ccccc1C(=O)c1ccc(F)c(F)c1,.,.,.,-7.7%,40.4%,.
COc1cc(/C=N/NC(=O)c2cccc(S(=O)(=O)N3CCCC3)c2)ccc1O,6.2%,3.3%,.,-24.1%,14.6%,4.8%[0.501 µM]
Nc1[nH]nc2c1NN(c1ccc(Cl)cc1Cl)N2,-20.9%,25.1µM*,-6.6%,-23.9%,-0.4%,?
Cc1nc2ccc(S(=O)(=O)CCC(=O)Nc3ccc(C)c(C)c3)cc2s1,.,-31.1%,.,-23.8%,34.9%,?
COc1ccc(C)cc1NC(=O)C1CC(=O)N(Cc2ccco2)C1 (stereo unspecified),-4.9%,-3.5%,2.1%,-3.5%,25.2%,?
Cc1cc(C)c(S(=O)(=O)ON2C(=O)c3ccccc3C2=O)cc1C,11.3%,?,20µM*,56.2µM*,?,.
Fc1ccccc1C1c2[nH]c3ccccc3c2CCN1Cc1cccn1-c1ncccn1 (stereo unspecified),-6.8%,31.6µM*,-12.6%,?,?,.
COc1ccccc1C(=O)Nc1cccc(OCc2cc(=O)n3ccccc3n2)c1,.,6.7%,.,-11.0%,21.1%[57 µM],5.0%[59 µM]
CCOC(=O)CC(c1ccc([N+](=O)[O-])cc1)n1c(C)ccc1C (stereo unspecified),-3.8%[11.4 µM],44.7µM*,-0.9%,-33.7%,?,?
Cc1c(C(Nc2ccccn2)c2ccc(Cl)cc2)c(=O)n(-c2ccccc2)n1C (stereo unspecified),.,-38.3%,-0.7%,-11.5%[57.1 µM],61.2%,-0.8%[59 µM]
O=C(O)c1ccc(Cl)c(S(=O)(=O)Nc2ccc(OCc3ccccc3)cc2)c1,.,-13.4%,6.5%,-13.8%,10.6%,39.8µM*
COC(=O)[C@@H]1C[C@@]2(O)[C@@H](O)[C@@H](O)[C@@H](O)C[C@H]2N1Cc1ccc(N2CCOCC2)cc1,.,.,17.2%,.,.,.
CCOC(=O)N1CCc2c(sc(NCc3cc(OC)ccc3OC)c2C(=O)Nc2cc(OC)ccc2OC)C1,.,31.6µM*,.,?,-6.9%,7.08µM*
COCCCn1cnc2c(c1=O)c1nc3ccccc3nc1n2-c1ccc(C)cc1,4.9%,11.8%,9.2%,-9.3%,14.9%,11.4%
COCCn1c(NCc2ccco2)nc2c1c(=O)[nH]c(=O)n2C,5.3%,14.4%,15.9%,-9.0%,19.9%,.
CSc1ccccc1NC(=O)c1noc2c1CCC2,14.1µM*,39.8µM*,20µM*,50.1µM*,50.1µM*,14.1µM*
CCCc1cc(=O)[nH]c(SCC(=O)N(CCOC)c2c(N)n(Cc3ccccc3)c(=O)[nH]c2=O)n1,-5.5%,9.3%,.,-0.7%,49.3%,50.1µM*
COc1ccc2c(c1)CCc1c(C(=O)Nc3cc(OC)c(Cl)cc3OC)noc1-2,.,-1.0%,.,-11.6%,-0.7%,-10.0%[59 µM]
O=C(N/N=C/c1ccccc1O)NC12CC3CC(CC(C3)C1)C2,.,-3.9%,9.6%,-15.1%,4.8%[57 µM],56.9%
CN(C(=O)c1cccc(NC(=O)Cc2ccc(NC(=O)C3CCN(C(=O)C4CC4)CC3)cc2)c1)C1CCCC1,.,.,.,-20.9%,16.9%,.
Cc1ccc(OCC(=O)NCC(=O)OCc2cc(=O)n3nc(CC(C)C)sc3n2)cc1,.,-2.9%,.,5.7%,24.5%,4.0%[59 µM]
OC[C@@H]1O[C@@H](Oc2ccc(O)cc2)[C@H](O)[C@@H](O)[C@@H]1O,.,.,16.9%,.,.,.
SMILES,L3MBTL1 block,BAZ2B block,Sfp PPTase inh,JMJD2A Tudor,HP1b binding inh,G9a block
CCOc1ccc(CNC(=O)C2CCN(C(=O)N3CC(CC)Oc4ccc(C)cc43)CC2)cc1OC (stereo unspecified),.,0.1%,.,4.6%,42.6%,-23.5%[59 µM]
Cc1cc(C)c(C)c(S(=O)(=O)ON2C(=O)c3ccccc3C2=O)c1C,6.6%,-38.9%,22.4µM*,89.1µM*,-32.0%,7.94µM*
COc1cc(/C=C2/SC(=S)NC2=O)ccc1OS(=O)(=O)c1ccc(C)cc1,-5.7%,50.1µM*,25.1µM*,56.2µM*,?,20µM*
CN1CCN(c2ncc3c(n2)CCN(Cc2cc(Br)cs2)C3)CC1,.,?,.,56.2µM*,-1.9%,?
CCn1c(CNC(C)=O)nnc1SCC(=O)c1ccc(Br)cc1,-14.9%[11.4 µM],-3.5%,?,56.2µM*,-19.5%,11.2µM*
CC(C)CC(=O)Nc1sc2c(c1C(=O)O)CCCCC2,-16.6%,?,24.8%,-19.0%,19.4%,70.8µM*
NC(=O)[C@@H]1CCCNc2c(F)cc([N+](=O)[O-])cc2C(=O)N[C@@H](CCC(=O)O)C(=O)N[C@@H](CO)C(=O)N1,1.2%,-35.8%,6.3%,-22.1%,23.9%,79.4µM*
O=C(COC(=O)Cn1cc(C(F)(F)F)ccc1=O)Nc1ccccc1,-3.1%,-2.0%,.,3.7%,58.2%,8.2%[59 µM]
CCc1nnc(NS(=O)(=O)c2ccc(NC(=S)NC(=O)/C=C/c3ccccc3)cc2)s1,3.5%,?,-7.5%,79.4µM*,-28.8%,?
CN1CCN(S(=O)(=O)c2cccc(C#N)c2)C(c2ccccc2)C1 (stereo unspecified),14.6%,-2.0%,.,-3.4%,25.5%,56.2µM*
CCOc1ccc(/C=C2\SC(=S)N(C)C2=O)cc1OC,-11.6%,-10.9%,2.1%,-17.6%,5.0%,.
O=C(CSc1oc(-c2ccccc2)nc1S(=O)(=O)c1ccc(Cl)cc1)NC1CCCCC1,.,-1.7%,.,-16.7%,23.4%,?
CN1CCCN(S(=O)(=O)c2cccc(C#N)c2)CC1,.,-18.5%,-8.7%,-8.1%,48.2%,56.2µM*
O=[N+]([O-])c1cc(/C=N/n2c(-c3cccnc3)n[nH]c2=S)ccc1Cl,?,?,?,39.8µM*,-7.6%,1.26µM*
COc1ccc(N=C2C(=Nc3ccc(OC)cc3)N(c3ccc(OC)cc3)C(=S)N2C(=O)c2ccc(OC)cc2)cc1,?,?,-24.6%,?,-53.2%,3.55µM*
COc1cccc2c1CCC1CC(=O)CC[C@@]21C (stereo partly specified),.,.,1.1%,.,.,.
CCOc1ccccc1Nc1nc(-c2sc(NC(=O)c3ccco3)nc2C)cs1,-1.3%,-31.5%,5.2%,-30.5%,?,?
CCCc1cc(=O)oc2cc(OCC(=O)N3CCN(C(=O)C4COc5ccccc5O4)CC3)ccc12 (stereo unspecified),.,-12.7%,6.7%,-20.1%,20.6%,25.4%
